The text below walks through data of PubChem BioAssay (NCI).

Structures are written as SMILES. Compounds without any hit were thinned out: in the full panel of roughly 83,000, 20% have a hit.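 Each cell line was grown in a 96-well plate and treated with one concentration of compound for 48 hours. Values below 10 were considered active.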 Unmarked numbers belong to inactive results. The source made the active and inactive calls.

Holding throughout (assay): NCI-60 one-dose screen, 48 h (100 = growth as untreated, 0 = no growth, -100 = all killed)
Common to all, as to conditions: 10 µM unless noted

For assay [1], the system named is NCI-H23 lung.
The test system of assay [2] is NCI-H226 lung.
Assay [3] has as its system NCI-H322M lung.
The test system of assay [4] is HOP-62 NSCLC.
The subject of assay [5] is NCI-H460 lung.
Assay [6] concerns HOP-92 NSCLC.
For assay [7], the system named is NCI-H522 lung.
Assay [8] relates to A549/ATCC NSCLC.
Assay [9] concerns 786-0 renal.
The subject of assay [10] is COLO 205 colon.

In the case of `O=C1Nc2cc(Cl)ccc2/C1=C/c1cccc(OCc2ccccn2)c1`, the growth in assay [1] is 19.6%; in assay [2], 38.6%; in [3] it was 68.2%; in assay [4] it was 17.4%; in assay [5], 13.9%; in [6], -3.65% (active). The growth in [7] was -42.4% (active); in assay [8], 37.5%; in [9], 10.8%; in [10], 51.7%.

For the compound `COc1ccc2[nH]cc(-c3nc(N)nnc3-c3cn(C)c4ncccc34)c2c1`, the growth in assay [1] is 69.9%; in assay [2], 66.4%; in [3] it was 69.6%; in assay [4], 62.4%; in assay [5] it was 25%; in assay [6], 81.2%. Further, the growth in assay [7] is 34.3%; in [8], 51.2%; in assay [9], 64.2%; in assay [10], 44.5%.

For `Cc1cc(=O)oc2cc(OCCCCOc3ccc(/C=C/C(=O)Nc4ccccc4N)cc3)ccc12`, the growth in [1] was 76%; in [2], 47.9%; in [3], 82.2%; in assay [4], 69.7%; in [5], 45.2%; in assay [6], 83%. Also, the growth is 35.7% in [7], 46.9% in [8], 49.5% in [9] and 44.9% in assay [10].

`COc1ccc(C2(SCCNCc3cc(N(C)C)ccn3)c3ccccc3C=Cc3ccccc32)cc1`: the growth in assay [1] was 13.5%; in assay [2], 50.6%; in [3] it was 35.1%; in assay [4], 40%; in [5], -14% (active); in assay [6] it was 0.307% (active). Further, the growth was -17.2% (active) in assay [7], 21.3% in assay [8], 23.5% in [9] and -29.8% (active) in [10].

Turning to `CN1CCN(c2ccc(C(=O)/C=C/c3cc(C(F)(F)F)cc(C(F)(F)F)c3)cc2)CC1`, the growth in assay [1] was -66.2% (active); in assay [2], -42.9% (active); in assay [3], -81.7% (active); in [4], -74.9% (active); in [5], -40.8% (active); in assay [6], -55.2% (active). Also, the growth in assay [7] is -69.6% (active); in assay [8], -87.8% (active); in [9] it was -97.9% (active); in [10] it was -83.4% (active).

Regarding `N#Cc1c(-c2cccc(Cl)c2Cl)cc(-c2ccc3ccccc3c2)[nH]c1=O`, the growth in [1] is 56.9%; in assay [2] it was 19.6%; in assay [3], 53.2%; in assay [4], 34.4%; in assay [5], 13.4%; in [6], -16.6% (active). In addition, the growth in assay [7] is 78.7%; in assay [8], 25.1%; in assay [9] it was -65.1% (active); in assay [10], 116%.

On to `COc1cc2oc(-c3cccc(C(=O)Nc4ccc(Cl)cc4)c3)cc(=O)c2c(OCCNC(=O)[C@H](CCC(=O)OC(C)(C)C)NC(=O)OC(C)(C)C)c1OC`, for which the growth in assay [1] is 106%; in assay [2] it was 95.9%; in [3] it was 98.4%; in assay [4], 95.3%; in [5] it was 101%; in assay [6] it was 84.2%. For the same compound, the growth in assay [7] was 89%; in [8] it was 92.8%; in [9], 93.4%; in assay [10], 117%.

As to `Cc1ccc(NCC(=O)Cn2cc(COc3ccc(C=Nc4cnc5ccccc5c4)cc3)nn2)cc1`, the growth in assay [1] was 109%; in assay [2] it was 105%; in assay [3] it was 103%; in assay [4], 102%; in assay [5], 130%; in [6], 116%. In addition, the growth in [7] is 104%; in assay [8], 103%; in assay [9], 107%; in assay [10], 114%.

As for `c1ccc(-c2csc(Nc3cccc(Nc4nc(-c5ccccc5)cs4)c3)n2)cc1`, the growth in [1] was 36.8%; in assay [2], 66.2%; in assay [3], 58.1%; in [4], 73%; in assay [5] it was 26.9%; in assay [6], 43.7%. Also, the growth was 11.4% in assay [7], 44.2% in [8], 50.4% in assay [9] and 83.5% in assay [10].

On to `Cc1cc2c(cc1Cl)C(=O)/C(=C/c1ccccc1)O2`, for which the growth in [1] was 0.835% (active); in assay [2], 14.6%; in assay [3], 73.5%; in assay [4], 21.8%; in assay [5], 24.6%; in assay [6], 44.4%. Moreover, the growth in assay [7] was -75% (active); in assay [8] it was -59.7% (active); in assay [9], -38.5% (active); in [10], 32.7%.

In the case of `N/N=C(\N)c1c(N)nc(=S)[nH]c1-c1ccc(Cl)cc1Cl`, the growth is 103% in assay [1]; 106% in [2]; 106% in assay [3]; 92.5% in assay [4]; 116% in assay [5]; 76.2% in [6]. Also, the growth is 95.3% in assay [7], 104% in [8], 101% in assay [9] and 120% in [10].

For `CCCCCCCCOc1cccc(S(=O)(=O)Nc2ccc(C)cc2C(=O)O)c1`, the growth in assay [1] is 96.3%; in assay [2] it was 98.4%; in [3], 94.5%; in assay [4] it was 99.8%; in assay [5] it was 98.4%; in [6], 80.1%. Besides, the growth in assay [7] was 86.5%; in [8], 84.2%; in [9], 99.4%; in assay [10] it was 112%.

`S=C(NCCc1ccccc1)Nc1ccc(OCc2nc3ccccc3[nH]2)cc1`: the growth is 104% in assay [1]; 108% in assay [2]; 100% in assay [3]; 103% in [4]; 108% in assay [5]; 100% in assay [6]. Also, the growth in assay [7] is 101%; in assay [8] it was 101%; in assay [9], 105%; in assay [10], 109%.

Regarding `Cn1cc(-c2nnc(N)nc2-c2c[nH]c3ccccc23)c2cccnc21`, the growth in assay [1] is 65.7%; in assay [2] it was 71.1%; in [3], 69.9%; in assay [4] it was 48.1%; in assay [5] it was 15.2%; in assay [6], 87.1%. For the same compound, the growth in [7] is 21.4%; in assay [8] it was 46%; in [9] it was 54.9%; in [10], 25.9%.

As for `CC(=O)OC[C@@]1(C)C2CC[C@]3(C)C(CC=C4C5CC(C)(C)CC[C@]5(C(=O)Nc5cccc(C)c5)CC[C@]43C)[C@@]2(C)C[C@@H](OC(C)=O)[C@@H]1OC(C)=O` (stereo not given in full), the growth in assay [1] was 45%; in assay [2], 39%; in assay [3] it was 65.9%; in [4] it was 40.4%; in assay [5], 12.7%; in [6], 50.8%. Further, the growth was 40.3% in assay [7], 40.7% in [8], 53.4% in assay [9] and 45.7% in [10].

Take `COCOc1cc2oc(C(=O)N[C@@H](Cc3ccccc3)C(O)C(=O)NCc3ccccc3)c(C)c(=O)c2cc1OCOC` (stereo not given in full): the growth in assay [1] is 59.2%; in [2], -11.8% (active); in assay [3] it was 97.7%; in [4], 71.9%; in assay [5], 9.45% (active); in assay [6], 14.4%. In addition, the growth in assay [7] is 86.9%; in assay [8] it was 58.9%; in assay [9], 14.5%; in [10] it was 109%.

Regarding `CC(=O)Nc1cccc(-c2nc3cc(-c4ccc(O)cc4)ccc3n2C)c1`, the growth is 48.8% in assay [1]; 49.8% in assay [2]; 67.1% in [3]; 54.3% in [4]; 55.4% in assay [5]; 93.7% in assay [6]. Also, the growth in assay [7] was 26.7%; in assay [8], 35.2%; in [9], 63.2%; in assay [10], 56.5%.

For `Cc1cc2nc3c4ccccc4n(CCNCCN(C)C)c3nc2cc1C`, the growth in [1] was 31.2%; in assay [2] it was 53.3%; in assay [3], 36.3%; in [4], 45.3%; in assay [5], 5.46% (active); in [6] it was 10.5%. Also, the growth in assay [7] was 17.7%; in assay [8] it was 20.4%; in assay [9] it was 20.4%; in [10], -71.5% (active).

As for `NS(=O)(=O)c1ccc(-n2cc(-c3cccc(NC(=O)c4cc(Cl)cc(Cl)c4)c3)nn2)cc1`, the growth in assay [1] was 41.2%; in assay [2], 105%; in assay [3], 68.8%; in assay [4], 51.2%; in assay [5] it was 43.7%; in assay [6], 98.4%. Further, the growth in [7] was 75.5%; in [8], 27.1%; in assay [9], 79.9%; in [10], 76.4%.

In the case of `CN1CCN(c2ccc3c(c2)nc(NNC(=O)c2cnccn2)c2cccn23)CC1`, the growth in assay [1] was 1.16% (active); in assay [2], -7.98% (active); in [3], 27.7%; in assay [4], -24.4% (active); in assay [5], 2.41% (active); in assay [6], -29.3% (active). Further, the growth in assay [7] is -16.7% (active); in assay [8], 0.0581% (active); in assay [9] it was -95.5% (active); in assay [10] it was -64% (active).

Consider `CCOC(=O)C1=C(N)N(c2ccccc2)C2=C(C(=O)CC(C)(C)C2)C1c1ccc(Cl)cc1Cl` (stereo not given), for which the growth was 34.5% in assay [1]; 24.4% in assay [2]; 56.8% in assay [3]; 50.5% in [4]; 18.3% in [5]; -0.322% (active) in [6]. Further, the growth in [7] is 35.3%; in assay [8] it was 26.9%; in assay [9] it was 34.3%; in assay [10] it was 9.03% (active).

For `CC(=O)Nc1cccc(Nc2nccc(N[C@@H](C)c3ccccc3)n2)c1`, the growth is 18.2% in [1]; 34.7% in assay [2]; 40.6% in [3]; 8.72% (active) in [4]; 5.42% (active) in assay [5]; 45% in assay [6]. For the same compound, the growth in [7] is -43.4% (active); in [8] it was 16.4%; in assay [9], 26.6%; in assay [10] it was -3.46% (active).

For the compound `O=C(c1ccc(Cl)cc1)c1ccc(OCCCN2CCN(c3ccncc3)CC2)cc1`, the growth was 38.4% in [1]; 49.4% in assay [2]; 82.1% in [3]; 38.7% in assay [4]; 48.6% in assay [5]; 14.9% in assay [6]. For the same compound, the growth was 52.6% in assay [7], 55.5% in assay [8], 33.5% in [9] and -49.7% (active) in assay [10].

Regarding `O=C(/C=C/c1cccc(OCc2ccc(F)cc2)c1)c1nc2ccccc2[nH]1`, the growth in assay [1] was 73%; in assay [2], 42.2%; in assay [3], 114%; in assay [4], 71.1%; in [5], 76.8%; in assay [6], 27.5%. For the same compound, the growth in [7] was 63.5%; in [8], 49.5%; in [9], -46.1% (active); in assay [10], 13.8%.

As for `CC(C)c1sc(NC(=O)c2cc(NC(=O)c3cc(NC(=O)c4cscn4)cn3C)cn2C)nc1C(=O)NCCCN(C)C`, the growth was -22.3% (active) in [1]; -54% (active) in [2]; 19.9% in assay [3]; 16.1% in [4]; 89.9% in assay [5]; -22.9% (active) in assay [6]. The growth is -74.8% (active) in assay [7], 105% in [8], 64.8% in [9] and -63% (active) in assay [10].

In the case of `NS(=O)(=O)c1ccc(-n2cc(-c3cccc(NC(=O)c4ccc(Cl)c(C(F)(F)F)c4)c3)nn2)cc1`, the growth in [1] is -4.59% (active); in assay [2], 10%; in assay [3], 33.4%; in assay [4], 3.02% (active); in [5] it was 18.1%; in assay [6], -5.36% (active). The growth was 45.8% in assay [7], 4.33% (active) in assay [8], 22.5% in [9] and 2.2% (active) in assay [10].

As to `N#Cc1c(-c2cccc(O)c2O)cc(-c2ccc3ccccc3c2)[nH]c1=O`, the growth in [1] was 52.1%; in assay [2], 68.3%; in assay [3], 72.7%; in assay [4], 49.2%; in assay [5], 41.7%; in assay [6], 28%. Further, the growth in [7] is 51.3%; in assay [8] it was 84.9%; in assay [9] it was 64.1%; in assay [10], 84%.
